In the supplement of paper PMC3334620:
The full ranking holds about 33,000 sequences; the median of “E-score (-0.5 to 0.5)” is about -0.035, and the highest 2% start at about 0.34. For the sample, the highest values were picked, then their nearest neighbours and some sequences at random.

Each sequence was assayed against T1, Mot3 (UniProt P54785) (assay: PBM E-score (8-mer binding enrichment) (E-score (-0.5 to 0.5)); higher = stronger / more preferred TF binding). Conditions: protein concentration: 200 nM; construct: GST-full length.
T1 sequence: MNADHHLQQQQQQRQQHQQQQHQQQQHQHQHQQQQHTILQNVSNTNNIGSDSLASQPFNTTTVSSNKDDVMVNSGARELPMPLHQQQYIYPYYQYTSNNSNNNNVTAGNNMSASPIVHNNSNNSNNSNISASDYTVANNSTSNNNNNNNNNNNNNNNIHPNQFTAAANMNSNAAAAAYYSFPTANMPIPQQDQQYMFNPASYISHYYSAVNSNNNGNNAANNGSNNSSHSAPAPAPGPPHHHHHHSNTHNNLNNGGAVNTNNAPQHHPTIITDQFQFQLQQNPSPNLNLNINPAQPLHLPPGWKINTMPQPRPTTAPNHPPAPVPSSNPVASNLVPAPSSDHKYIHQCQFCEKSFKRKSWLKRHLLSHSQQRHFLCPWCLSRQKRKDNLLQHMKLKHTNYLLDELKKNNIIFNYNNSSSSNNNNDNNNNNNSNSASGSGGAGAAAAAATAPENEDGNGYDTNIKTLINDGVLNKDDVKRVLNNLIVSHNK
How it was run: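 Universal all-10-mer Agilent arrays, fresh or stripped once, were converted to double-stranded form by primer extension. GST-tagged yeast transcription factors from PURExpress in vitro transcription/translation, full-length or DNA-binding domain only, were applied at about 100-200 nM and detected with fluorescent anti-GST. After masliner normalisation, the Universal PBM Analysis Suite scored each ungapped eight-base word together with its reverse complement by E-score.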

Sequence	PBM E-score
AACCTGCA	0.0857
AGGCGTTG	0.185
ACACGATG	0.199
CAGGCAGA	0.0294
CATGTTAC	0.332
CAGCGTAC	-0.0299
AAGGTATG	0.0554
GTATGTAA	0.404
AAGGTACC	0.419
TGAAGGCA	0.483
GACATAGA	0.0532
ATATTAAA	0.184
GAATACAA	0.214
AGGGAACC	0.00909
AAGGCATT	0.362
AGGATCGA	-0.0463
CGCAGGAG	-0.0652
CCCAGGAG	-0.207
ATGCTCTG	-0.203
CTCAAGCC	-0.236
AGTGCCCA	0.137
CATGTATA	0.376
CTCGTGGA	-0.234
CAGGAGGC	-0.0461
GCAAAAAA	0.203

Sequence	PBM E-score
CTCGAGCA	-0.0333
CGAGGCAG	-0.0696
ATGTATTC	0.363
ATTACAGG	0.359
AACAGGCG	0.167
GCGCTCCA	-0.136
AAGGTACT	0.364
ACGAAAAT	0.163
ACTTGATA	0.0522
GCAGGTCC	-0.168
ATCAGATC	-0.196
CACATGTG	0.194
CGGCATCC	-0.0227
CGAAGGAC	-0.03
CATGTAAA	0.436
AACATGAC	0.359
ATAACAGG	0.229
ATGCCTAA	0.278
CCCCATAC	0.00082
TACCTGCA	0.403
ACAAGGCG	0.109
GCACAGTA	-0.0809
TACACACA	0.385
GAGTGTAA	0.249
ACAAGGCA	0.449

Sequence	PBM E-score
AGGAACAG	0.434
ACAGGCTA	0.183
ACGTGTCT	0.14
TACCCAAA	0.11
CAACAGTG	-0.0633
AAAACATT	0.187
GAAGGCGC	0.362
GGTAGGAA	0.313
CTGTAAAA	0.302
ATACACAC	0.326
GGGAGGTA	0.0239
CCAAGGCA	0.458
ACAGGCTC	0.404
TGTAGGAA	0.406
GGCTAATA	-0.151
CCCGACGC	-0.262
AGTGCGAT	-0.00843
AAACGTGA	0.178
ATTAAGGC	0.378
AGCTGAAC	-0.255
AGGAACGA	0.44
ACTACATA	0.325
AGACTGTA	-0.109
GAGTCGAA	-0.0456
AAGGTAAA	0.334

Sequence	PBM E-score
GTTACGTA	0.177
ATGTAAAC	0.414
ACGGTGCA	0.184
AAGCGTAA	0.0617
AAGGTGGC	-0.095
ACATGTAC	0.333
CACGTGGC	-0.0488
CATCTGGC	-0.139
CAGAGGCA	0.299
ACATAGGC	0.373
CGGAACCC	-0.0527
AGCGTGTC	0.205
AGAGGAAC	0.0727
GCGTTCTA	-0.106
AAGGCATC	0.381
GGGCAAAA	0.0722
ATAGGAAT	-0.00642
CAGAGATG	0.0978
ACAGGAAG	0.0333
TGGAAGAA	0.00562
GGTTCCAA	-0.208
ATGTGTTA	0.316
AGGTCGAG	-0.141
ACAGACGT	0.119
GCTTGGCA	-0.105

Sequence	PBM E-score
AGTGTACA	0.273
AAGGTATT	0.16
GCTGGATA	0.0442
AATGTTGT	0.223
AAATAGCG	0.11
GAGTAATA	0.147
AGTTTTCG	0.0727
ACCGCGAA	-0.0635
CATCTTAA	0.0785
AAGGCATG	0.303
ATCCACGG	-0.0193
CCCTTCGA	0.0666
ATGGAAAT	0.0932
ATGCTGCC	-0.0402
TTACATAA	0.408
CGGCCACA	-0.234
CCAACACG	0.299
AGTTCCGA	-0.142
AAGCAACG	0.0783
CCTGAACC	0.206
CATAGGCA	0.476
GCAGGCGA	0.123
TAAGGCTA	0.129
TGAAGTCA	0.0305
GTACACGA	0.327

Sequence	PBM E-score
AAGGTCTG	-0.0775
ATCCACCC	-0.246
AGGTGTGC	0.0416
GCCATGCA	-0.135
AAACACGA	0.292
CTTAGGCC	-0.0744
CTTGTTAA	0.355
AATTTACC	0.153
GACCTAAA	-0.086
ATGGTTGA	-0.153
AAAGGCTG	0.0993
AGTGCCAC	-0.35
CAACATGC	0.345
CAGGTATC	0.056
ATAGGTGA	-0.0643
GGCAGGCA	0.481
CATGCATG	0.0529
CATTAACA	0.299
ACAGCGGC	-0.112
CGTGTTAG	0.354
ACGAACAG	-0.0228
AAGCAGAA	0.108
AGAGCCTG	0.341
GGTGGGCA	0.0151
CGCCTTAA	0.323

Sequence	PBM E-score
GCAAGGAA	0.211
ACAGGAAA	0.453
GCTGCCTA	0.282
AGGTACGG	0.39
CTAGGCGC	0.041
ATCTCCGA	-0.0589
CCGCCTAC	-0.166
CATGTTTC	0.24
ACTATCCA	-0.204
AGGCACAG	0.491
CCTCGTAG	0.0397
ATGCACAT	0.207
CAAGGCTC	0.0281
AAAGCGTA	0.0441
AGCTGGAA	-0.29
GTATCCAA	-0.0981
CGGCACAC	-0.21
AAGCACCG	-0.206
GTAGGCTA	0.226
ACAGGCAT	0.409
AAGACCGC	-0.139
TTCGCAAA	0.0552
